Data reported in PubChem BioAssay (EPA / NIEHS).
The source made the active and inactive calls. How the source made its calls: active means hit-call score of the fitted dose curve at least 0.9, where 1 is the maximum; inactive means score below 0.9.

Key:
[1] = target: Nuclear respiratory factor 1 (Homo sapiens) (UniProt Q16656); test: ATG_NRF1_CIS: Attagene CIS-FACTORIAL HepG2 Assay for human Nuclear Respiratory Factor 1 (NRF1) Orphan Gene (AID 2282987); conditions: HepG2 NRF1 cis-element reporter, Attagene multiplex; actives raise or lower the signal
Nuclear respiratory factor 1 (Homo sapiens), sequence (Q16656 whole entry, looked up): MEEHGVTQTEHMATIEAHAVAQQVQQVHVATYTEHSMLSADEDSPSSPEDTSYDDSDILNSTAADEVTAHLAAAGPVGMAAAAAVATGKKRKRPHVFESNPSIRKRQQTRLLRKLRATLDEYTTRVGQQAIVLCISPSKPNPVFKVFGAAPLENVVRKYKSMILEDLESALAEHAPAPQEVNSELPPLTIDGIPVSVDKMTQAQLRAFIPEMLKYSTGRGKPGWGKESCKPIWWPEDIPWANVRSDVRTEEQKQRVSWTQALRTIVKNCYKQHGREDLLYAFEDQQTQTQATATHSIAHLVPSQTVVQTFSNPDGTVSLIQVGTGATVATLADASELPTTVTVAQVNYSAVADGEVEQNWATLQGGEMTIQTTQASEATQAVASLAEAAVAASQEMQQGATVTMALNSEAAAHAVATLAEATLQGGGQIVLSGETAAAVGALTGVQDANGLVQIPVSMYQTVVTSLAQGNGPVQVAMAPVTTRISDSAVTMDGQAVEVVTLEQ
In short: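 Endogenous factor activity was captured via cis-element-driven reporter transcripts in HepG2 cells. Following 24 h chemical treatment, transcripts were quantified by RT-PCR and capillary electrophoresis.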

[2] = ATG_NFI_CIS: Attagene CIS-FACTORIAL HepG2 Assay for human Nuclear Factor I (NFI) (AID 2282989); conditions: HepG2 cis-regulatory reporter, NFI response element transcription; actives raise or lower the signal
In short: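 HepG2 cells transiently transfected with cis-element-driven multiplexed reporter transcription units, dosed for 24 h. Reporter mRNA quantified by RT-PCR, fluorescent labelling, HpaI digestion and capillary electrophoresis; bidirectional fit versus DMSO baseline.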

[3] = target: Myc proto-oncogene protein (Homo sapiens) (UniProt P01106); test: ATG_Myc_CIS: Attagene CIS-FACTORIAL HepG2 Assay for human Myelocytomatosis (Myc) Proto-Oncogene Transcription Factor (AID 2282990); conditions: HepG2, Attagene cis-reporter transcription factor activity; actives raise or lower the signal
Myc proto-oncogene protein (Homo sapiens), sequence (P01106 whole entry, looked up): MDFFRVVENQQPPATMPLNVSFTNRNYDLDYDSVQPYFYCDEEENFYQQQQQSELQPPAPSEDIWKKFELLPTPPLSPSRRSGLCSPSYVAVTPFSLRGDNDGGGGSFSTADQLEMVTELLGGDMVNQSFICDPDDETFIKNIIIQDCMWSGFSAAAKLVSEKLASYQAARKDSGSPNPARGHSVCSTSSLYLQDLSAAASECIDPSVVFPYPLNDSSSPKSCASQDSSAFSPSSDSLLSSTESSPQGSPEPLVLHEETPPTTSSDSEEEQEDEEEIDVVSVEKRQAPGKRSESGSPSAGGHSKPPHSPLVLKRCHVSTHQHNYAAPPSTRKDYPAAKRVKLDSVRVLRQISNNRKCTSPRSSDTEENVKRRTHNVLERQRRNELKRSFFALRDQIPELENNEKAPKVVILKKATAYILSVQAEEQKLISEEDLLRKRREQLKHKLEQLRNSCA
In short: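 Multiplexed cis-reporter transcription in HepG2 cells after 24 h chemical treatment. Reporter mRNA measured by RT-PCR and capillary electrophoresis fluorescence; activity fitted bidirectionally against DMSO control.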

[4] = ATG_NF_kB_CIS: Attagene CIS-FACTORIAL HepG2 Assay for human Nuclear Factor Kappa B (NF-kB) (AID 2282991); conditions: HepG2 Attagene cis-factorial NF-kB reporter mRNA; actives raise or lower the signal
In short: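 After 24 h compound incubation, transfected HepG2 cells yield total RNA; reporter cDNA is PCR-amplified, end-labelled with 6-FAM, HpaI-digested and analysed on a genetic analyser. Endogenous factor activity, DMSO-referenced bidirectional fit.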

[5] = ATG_NRF2_ARE_CIS: Attagene CIS-FACTORIAL HepG2 Assay for human Nuclear Factor Erythroid 2 Related Factor 2 (NFR2) response to Antioxidant Response Elements (ARE) (AID 2282992); conditions: HepG2 Attagene ARE/NRF2 reporter, transcription factor activity; actives raise or lower the signal
In short: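 Readout: reporter mRNA quantified by RT-PCR plus FAM-labelled primer extension, HpaI digestion and capillary electrophoresis, 24 h after dosing transfected HepG2 cells. Gain or loss of signal is fitted bidirectionally against DMSO baseline.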

[6] = ATG_Oct_MLP_CIS: Attagene CIS-FACTORIAL HepG2 Assay for human Octamer-Binding Transcription Factor (Oct) (AID 2282993); conditions: HepG2 Attagene cis-factorial Oct reporter, mRNA; actives raise or lower the signal
In short: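 HepG2 cells transiently transfected with cis-promoter-driven multiplexed reporter transcription units, dosed for 24 h. Reporter mRNA quantified by RT-PCR, fluorescent labelling, HpaI digestion and capillary electrophoresis; bidirectional fits versus DMSO baseline.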

[7] = target: Cellular tumor antigen p53 (Homo sapiens) (UniProt P04637); test: ATG_p53_CIS: Attagene CIS-FACTORIAL HepG2 Assay for human p53 Transcription Factor (AID 2282994); conditions: HepG2 p53 cis-element reporter, Attagene mRNA; actives raise or lower the signal
Cellular tumor antigen p53 (Homo sapiens), sequence (P04637 whole entry, looked up): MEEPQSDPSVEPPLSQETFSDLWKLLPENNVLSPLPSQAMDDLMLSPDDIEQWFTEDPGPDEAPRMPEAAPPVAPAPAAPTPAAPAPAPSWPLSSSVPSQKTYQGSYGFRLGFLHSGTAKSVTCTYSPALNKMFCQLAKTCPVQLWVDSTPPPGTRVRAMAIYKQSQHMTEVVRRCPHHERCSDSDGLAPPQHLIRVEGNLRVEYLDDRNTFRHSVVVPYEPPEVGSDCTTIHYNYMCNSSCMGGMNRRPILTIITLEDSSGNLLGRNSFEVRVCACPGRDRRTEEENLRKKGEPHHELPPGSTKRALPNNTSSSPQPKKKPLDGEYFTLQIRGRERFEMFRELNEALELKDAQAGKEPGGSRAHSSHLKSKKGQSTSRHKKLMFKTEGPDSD
In short: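 Read-out: reporter mRNA by RT-PCR plus capillary electrophoresis with fluorescence detection. Human HepG2 liver cells carried transfected multi-reporter cis-element constructs, dosed 24 h. Gain or loss of signal fitted bidirectionally against DMSO control.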

Measured: AC50

CC(C)(C)c1cc(Cc2cc(C(C)(C)C)c(O)c(C(C)(C)C)c2)cc(C(C)(C)C)c1O
inactive: [1] | [2] | [3] | [4] | [5] | [6]

CCc1ccc(C)nc1
inactive: [1] | [2] | [3] | [4] | [5] | [6]

C#CC(O)CCC (centres undefined)
inactive: [1] | [2] | [3] | [4] | [5] | [6]

C=C(C)CCCC
inactive: [1] | [2] | [3] | [4] | [5] | [6]

CCCCOC(=O)C(C)O (centres undefined)
inactive: [1] | [2] | [3] | [4] | [5] | [6]

CSc1ccc(O)cc1C
inactive: [1] | [2] | [3] | [4] | [5] | [6]

CCC(C)CO (centres undefined)
inactive: [1] | [2] | [3] | [4] | [5] | [6]

COCCOCCC[Si](C)(O[Si](C)(C)C)O[Si](C)(C)C
inactive: [1] | [2] | [3] | [4]
active: [5] 1.64 µM | [6] 3.74 µM

CC(C)Nc1ccc(NC(C)C)c2c1C(=O)c1ccccc1C2=O
inactive: [1] | [2] | [3] | [4] | [6]
active: [5] 2.85 µM

CC(C)CC=C(C=O)c1ccccc1
inactive: [1] | [2] | [3] | [4] | [6]
active: [5] 71.8 µM

O=C(c1ccccc1)c1ccc(Cl)cc1
inactive: [1] | [2] | [3] | [4] | [6]
active: [5] 132 µM

CCOC(=O)C1CC(=O)C(=C(O)C2CC2)C(=O)C1 (centres undefined)
inactive: [1] | [2] | [3] | [4] | [5] | [6]

CN1CN(C)CN(C)C1
active: [6] 165 µM
inactive: [1] | [2] | [3] | [4] | [5] | [7]

CCCCOC(=O)[C@H](C)O
inactive: [1] | [2] | [3] | [4] | [5] | [6]

Nc1cccnc1N
active: [5] 17.9 µM
inactive: [1] | [2] | [3] | [4] | [6]

Brc1ccccn1
inactive: [1] | [2] | [3] | [4] | [5] | [6]

N#CCCOCCC#N
inactive: [1] | [2] | [3] | [4] | [5] | [6]

CN(C)C(C)(C)CO
inactive: [1] | [2] | [3] | [4] | [5] | [6]

CCN=c1cc2oc3cc(NCC)c(C)cc3c(-c3ccccc3C(=O)OCC)c-2cc1C
inactive: [1] | [3] | [4]
active: [2] 17.5 µM | [5] 0.132 µM | [6] 7.4 µM

N#Cc1ccccc1O
inactive: [1] | [2] | [3] | [4] | [5] | [6]

CC(C)=CCCC(C)O (centres undefined)
inactive: [1] | [2] | [3] | [4] | [5] | [6]

CCCCCCCCCc1ccc(OCCO)cc1
active: [5] 5.92 µM
inactive: [1] | [2] | [3] | [4] | [6]

CC1=CCC(=O)O1
inactive: [1] | [2] | [3] | [4] | [5] | [6]

Nc1c(Br)cc([N+](=O)[O-])cc1Br
active: [5] 27.4 µM
inactive: [1] | [2] | [3] | [4] | [6]

CCc1cccc(C)c1N(C(=O)C(=O)O)C(C)COC (centres undefined)
inactive: [1] | [2] | [3] | [4] | [5] | [6]

C=CCOC(=O)CC(C)C
inactive: [1] | [2] | [3] | [4] | [5] | [6] | [7]

CC(C)OC=O
inactive: [1] | [2] | [3] | [4] | [5] | [6]

CCCCCCCCCCCCCC[P+](CCCC)(CCCC)CCCC
active: [2] 1.24 µM | [5] 0.719 µM | [6] 0.903 µM
inactive: [1] | [3] | [4]

CCCC(=O)OCC(COC(=O)CCC)OC(=O)CCC
active: [4] 44.7 µM
inactive: [1] | [2] | [3] | [5] | [6]

CO[Si](CCCOCC1CO1)(OC)OC (centres undefined)
inactive: [1] | [2] | [3] | [4] | [6] | [7]
active: [5] 73.2 µM

CC(C)(C)C(=O)C1C(=O)c2ccccc2C1=O
active: [5] 31.5 µM | [6] 63.1 µM
inactive: [1] | [2] | [3] | [4]

CCOC(OCC)OCC
inactive: [1] | [2] | [3] | [4] | [5] | [6] | [7]

COc1ccccc1C=O
inactive: [1] | [2] | [3] | [4] | [5] | [6]

Cc1ccc2c(c1)OCC(=O)CO2
inactive: [1] | [2] | [3] | [4] | [5] | [6]

CC(C)(C)c1cc(CCC(=O)OCC(COC(=O)CCc2cc(C(C)(C)C)c(O)c(C(C)(C)C)c2)(COC(=O)CCc2cc(C(C)(C)C)c(O)c(C(C)(C)C)c2)COC(=O)CCc2cc(C(C)(C)C)c(O)c(C(C)(C)C)c2)cc(C(C)(C)C)c1O
inactive: [1] | [2] | [3] | [4] | [5] | [6]

CCOCOCC
inactive: [1] | [2] | [3] | [4] | [5] | [6]

CC(=O)CCC(C)C
inactive: [1] | [2] | [3] | [4] | [5] | [6]

CC1CCCCC1
inactive: [1] | [2] | [3] | [4] | [5] | [6] | [7]

Cc1cc(=O)[nH]c(C(C)C)n1
inactive: [1] | [2] | [3] | [4] | [5] | [6] | [7]

CCCCCCCCn1sc(Cl)c(Cl)c1=O
inactive: [1] | [2] | [3] | [4] | [6]
active: [5] 6.58 µM | [7] 11.1 µM

Oc1ccc(C2(c3ccc(O)c(C4CCCCC4)c3)CCCCC2)cc1C1CCCCC1
inactive: [1] | [3] | [4] | [6] | [7]
active: [2] 8.18 µM | [5] 6.2 µM

CCCCCCCCCCCCC[N+](C)(C)Cc1ccccc1
inactive: [1] | [2] | [3] | [4] | [6] | [7]
active: [5] 4.37 µM

Oc1ccc2c(c1)CCC2
inactive: [1] | [2] | [3] | [4] | [5] | [6] | [7]

CCOC(=O)CCC(C)=O
inactive: [1] | [2] | [3] | [4] | [5] | [6] | [7]

CCCCCCCC/C=C\CCCCCCCC(=O)OCC(O)CO (centres undefined)
inactive: [1] | [2] | [3] | [4] | [6] | [7]
active: [5] 68.4 µM

CCCCC(CC)COC(=O)c1ccc(N(C)C)cc1 (centres undefined)
inactive: [1] | [2] | [3] | [4] | [6] | [7]
active: [5] 27.4 µM

O=C1c2ccccc2C(=O)c2c(Cl)cccc21
active: [4] 4.35 µM
inactive: [1] | [2] | [3] | [5] | [6] | [7]

OCC1CCCO1 (centres undefined)
inactive: [1] | [2] | [3] | [4] | [5] | [6] | [7]

CC(=O)C=O
inactive: [1] | [2] | [3] | [4] | [5] | [6] | [7]

O=C1C=CC(=O)N1c1ccccc1
active: [5] 53.8 µM
inactive: [1] | [2] | [3] | [4] | [6] | [7]

CCCCCC/C=C/CCCCCCCC(=O)O
inactive: [1] | [2] | [3] | [4] | [5] | [6] | [7]

Cc1ccc(O)cn1
inactive: [1] | [2] | [3] | [4] | [5] | [6] | [7]

OCCC(O)CO (centres undefined)
inactive: [1] | [2] | [3] | [4] | [5] | [6] | [7]

CSc1ccc(Cl)cc1
inactive: [1] | [2] | [3] | [4] | [5] | [6] | [7]

CC(C)OC(=O)COc1ccc(Cl)cc1Cl
inactive: [1] | [2] | [3] | [4] | [5] | [6] | [7]

C[Si](C)O[Si](C)C
inactive: [1] | [2] | [3] | [4] | [5] | [6] | [7]

CCC(=O)OC(C)c1ccccc1 (centres undefined)
inactive: [1] | [2] | [3] | [4] | [5] | [6] | [7]

c1ccc(C[P+](c2ccccc2)(c2ccccc2)c2ccccc2)cc1
active: [5] 55.7 µM
inactive: [1] | [2] | [3] | [4] | [6] | [7]

CCCCCCCC/C=C\CCCCCCCC(=O)N(C)CC(=O)O
inactive: [1] | [2] | [3] | [4] | [5] | [6] | [7]

O=C(Cl)c1ccc(Cl)cc1Cl
inactive: [1] | [2] | [3] | [4] | [5] | [6] | [7]

CCn1c2ccccc2c2ccccc21
inactive: [1] | [3] | [4] | [7]
active: [2] 152 µM | [5] 157 µM | [6] 100 µM

CCC(Cc1c(I)cc(I)c(N)c1I)C(=O)O (centres undefined)
inactive: [1] | [2] | [4] | [6] | [7]
active: [3] 148 µM | [5] 47 µM

CC(C)C(=O)OCc1ccccc1
inactive: [1] | [2] | [3] | [4] | [5] | [6] | [7]

CCOCN(C(=O)CS(=O)(=O)O)c1c(C)cccc1CC
inactive: [1] | [2] | [3] | [4] | [5] | [6] | [7]

OCCCCl
inactive: [1] | [2] | [3] | [4] | [5] | [6] | [7]

CC(=O)c1ccccc1N
inactive: [1] | [2] | [3] | [4] | [5] | [6] | [7]
